# Results as given in PMC5540273 (PLoS ONE, 2017).
# Where “and” joins values, the source holds several entries; their conditions need not be identical. Equal entries are not always repeated. Where two headings read alike, the source gives them in different places.
# Experiments:
# BLK = details: concentration: 1 μM, replicates: in singlicate, n = 1
# BMPR1A = details: concentration: 1 μM, replicates: in singlicate, n = 1
# BMPR1B = details: concentration: 1 μM, replicates: in singlicate; n = 1
# BMPR2 = details: concentration: 1 μM, replicates: in singlicate, n = 1
# BMX = details: concentration: 1 μM, replicates: in singlicate, n = 1
# BRAF = details: concentration: 1 μM, replicates: in singlicate, n = 1
# BRK = test system: T1, BRK; details: concentration: 1 μM, replicates: in singlicate, n = 1
# T1 construct: gene PTK6
# BRSK1 = details: concentration: 1 μM, replicates: in singlicate, n = 1
# BRSK2 = details: concentration: 1 μM, replicates: in singlicate, n = 1
# BTK = details: concentration: 1 μM, replicates: in singlicate, n = 1
# BUB1 = details: concentration: 1 μM, replicates: in singlicate, n = 1
# CAMK1B = details: concentration: 1 μM, replicates: in singlicate, n = 1
# CAMK1D = details: concentration: 1 μM, replicates: in singlicate, n = 1
# CAMK1G = details: concentration: 1 μM, replicates: in singlicate; n = 1
# CAMK1 = details: concentration: 1 μM, replicates: in singlicate, n = 1
# CAMK2A = details: concentration: 1 μM, replicates: in singlicate; n = 1
# CAMK2B = details: concentration: 1 μM, replicates: in singlicate; n = 1
# CAMK2D = details: concentration: 1 μM, replicates: in singlicate, n = 1
# CAMK2G = details: concentration: 1 μM, replicates: in singlicate, n = 1
# CAMK4 = details: concentration: 1 μM, replicates: in singlicate; n = 1
# 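Note: KINOMEscan kinase panel screen.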
structure (smiles),measurement,setting,value
COC(=O)Nc1nc2cc(Oc3ccc(NC(=O)Nc4cc(F)ccc4F)cc3)ccc2[nH]1.Cl [GW701424],%Inh,BLK,25%
same,%Inh,BMPR1A,0%
same,%Inh,BMPR1B,0%
same,%Inh,BMPR2,24%
same,%Inh,BMX,9%
same,%Inh,BRAF,53%
same,%Inh,BRK,0%
same,%Inh,BRSK1,0%
same,%Inh,BRSK2,0%
same,%Inh,BTK,6%
same,%Inh,BUB1,77%
same,%Inh,CAMK1B,27%
same,%Inh,CAMK1D,20%
same,%Inh,CAMK1G,7%
same,%Inh,CAMK1,4%
same,%Inh,CAMK2A,0%
same,%Inh,CAMK2B,0%
same,%Inh,CAMK2D,20%
same,%Inh,CAMK2G,11%
same,%Inh,CAMK4,0%
COc1cc(Nc2nccc(N3CCC(NC(=O)c4cccc(NC(C)=O)c4)C3)n2)cc(OC)c1OC (centres unmarked) [GSK1379754],%Inh,BLK,34%
same,%Inh,BMPR1A,0%
same,%Inh,BMPR1B,0%
same,%Inh,BMPR2,0%
same,%Inh,BMX,18%
same,%Inh,BRAF,3%
same,%Inh,BRK,19%
same,%Inh,BRSK1,26%
same,%Inh,BRSK2,0%
same,%Inh,BTK,0%
same,%Inh,BUB1,0%
same,%Inh,CAMK1B,7%
same,%Inh,CAMK1D,27%
same,%Inh,CAMK1G,6%
same,%Inh,CAMK1,40%
same,%Inh,CAMK2A,0%
same,%Inh,CAMK2B,0%
same,%Inh,CAMK2D,0%
same,%Inh,CAMK2G,21%
same,%Inh,CAMK4,0%
COc1ccc(COc2cc(-n3cnc4ccccc43)sc2C(N)=O)cc1 [GSK1024304],%Inh,BLK,37%
same,%Inh,BMPR1A,0%
same,%Inh,BMPR1B,0%
same,%Inh,BMPR2,0%
same,%Inh,BMX,0%
same,%Inh,BRAF,0%
same,%Inh,BRK,3%
same,%Inh,BRSK1,0%
same,%Inh,BRSK2,5%
same,%Inh,BTK,0%
same,%Inh,BUB1,9%
same,%Inh,CAMK1B,0%
same,%Inh,CAMK1D,6%
same,%Inh,CAMK1G,8%
same,%Inh,CAMK1,7%
same,%Inh,CAMK2A,0%
same,%Inh,CAMK2B,0%
same,%Inh,CAMK2D,0%
same,%Inh,CAMK2G,23%
same,%Inh,CAMK4,0%
Cc1nnc(-c2ccc3occ(-c4ccc(C(C)O)cc4)c3c2)o1 (centres unmarked),%Inh,BLK,2%
same,%Inh,BMPR1A,2%
same,%Inh,BMPR1B,23%
same,%Inh,BMPR2,2%
same,%Inh,BMX,44%
same,%Inh,BRAF,1%
same,%Inh,BRK,0%
same,%Inh,BRSK1,10%
same,%Inh,BRSK2,13%
same,%Inh,BTK,0%
same,%Inh,BUB1,9%
same,%Inh,CAMK1B,0%
same,%Inh,CAMK1D,0%
same,%Inh,CAMK1G,0%
same,%Inh,CAMK1,12%
same,%Inh,CAMK2A,3%
same,%Inh,CAMK2B,0%
same,%Inh,CAMK2D,6%
same,%Inh,CAMK2G,11%
same,%Inh,CAMK4,0%
COc1ccc(Nc2nccc(N3CCC(NC(=O)Nc4cccc(C(C)=O)c4)C3)n2)cc1 (centres unmarked) [GSK1379731],%Inh,BLK,35%
same,%Inh,BMPR1A,0%
same,%Inh,BMPR1B,0%
same,%Inh,BMPR2,0%
same,%Inh,BMX,0%
same,%Inh,BRAF,0%
same,%Inh,BRK,7%
same,%Inh,BRSK1,0%
same,%Inh,BRSK2,0%
same,%Inh,BTK,0%
same,%Inh,BUB1,0%
same,%Inh,CAMK1B,13%
same,%Inh,CAMK1D,40%
same,%Inh,CAMK1G,0%
same,%Inh,CAMK1,37%
same,%Inh,CAMK2A,0%
same,%Inh,CAMK2B,0%
same,%Inh,CAMK2D,1%
same,%Inh,CAMK2G,11%
same,%Inh,CAMK4,0%
CC(C)(CN)c1nc(-c2ccc(Cl)c(O)c2)c(-c2ccncc2)[nH]1.O=C(O)C(F)(F)F [SB-477794],%Inh,BLK; 1 µM,98.2% and 98%
same,%Inh,BMPR1A; 1 µM,37% and 47%
same,%Inh,BMPR1B,99.9%
same,%Inh,BMPR2; 1 µM,32% and 33%
same,%Inh,BMX; 1 µM,0% and 40%
same,%Inh,BRAF; 1 µM,97.8% and 98.5%
same,%Inh,BRK; 1 µM,99.7% and 99.6%
same,%Inh,BRSK1; 1 µM,0% and 20%
same,%Inh,BRSK2; 1 µM,0% and 22%
same,%Inh,BTK; 1 µM,43% and 71%
same,%Inh,BUB1; 1 µM,100% and 98.2%
same,%Inh,CAMK1B; 1 µM,24% and 3%
same,%Inh,CAMK1D; 1 µM,10% and 9%
same,%Inh,CAMK1G,0%
same,%Inh,CAMK1; 1 µM,19% and 13%
same,%Inh,CAMK2A,0%
same,%Inh,CAMK2B,0%
same,%Inh,CAMK2D; 1 µM,11% and 0%
same,%Inh,CAMK2G; 1 µM,0% and 17%
same,%Inh,CAMK4,0%
CCCCCc1nc2c(N)ncnc2n1CCCCC [SKF-97255],%Inh,BLK,16%
same,%Inh,BMPR1A,19%
same,%Inh,BMPR1B,0%
same,%Inh,BMPR2,40%
same,%Inh,BMX,3%
same,%Inh,BRAF,0%
same,%Inh,BRK,0%
same,%Inh,BRSK1,0%
same,%Inh,BRSK2,22%
same,%Inh,BTK,0%
same,%Inh,BUB1,0%
same,%Inh,CAMK1B,0%
same,%Inh,CAMK1D,0%
same,%Inh,CAMK1G,15%
same,%Inh,CAMK1,0%
same,%Inh,CAMK2A,0%
same,%Inh,CAMK2B,0%
same,%Inh,CAMK2D,6%
same,%Inh,CAMK2G,0%
same,%Inh,CAMK4,21%
COc1ccc(Nc2nccc(N3CCC(NC(=O)Nc4cc(C)ccc4C)C3)n2)cc1 (centres unmarked) [GSK1379741],%Inh,BLK,0%
same,%Inh,BMPR1A,0%
same,%Inh,BMPR1B,0%
same,%Inh,BMPR2,0%
same,%Inh,BMX,0%
same,%Inh,BRAF,0%
same,%Inh,BRK,5%
same,%Inh,BRSK1,0%
same,%Inh,BRSK2,0%
same,%Inh,BTK,0%
same,%Inh,BUB1,33%
same,%Inh,CAMK1B,13%
same,%Inh,CAMK1D,0%
same,%Inh,CAMK1G,0%
same,%Inh,CAMK1,0%
same,%Inh,CAMK2A,0%
same,%Inh,CAMK2B,0%
same,%Inh,CAMK2D,0%
same,%Inh,CAMK2G,0%
same,%Inh,CAMK4,0%
Cc1c(Cn2c(C)nn3c(=O)cc(N4CCOC(C)C4)nc23)cccc1C(F)(F)F (centres unmarked) [GSK2344444],%Inh,BLK,25%
same,%Inh,BMPR1A,6%
same,%Inh,BMPR1B,0%
same,%Inh,BMPR2,0%
same,%Inh,BMX,1%
same,%Inh,BRAF,0%
same,%Inh,BRK,7%
same,%Inh,BRSK1,0%
same,%Inh,BRSK2,0%
same,%Inh,BTK,0%
same,%Inh,BUB1,0%
same,%Inh,CAMK1B,10%
same,%Inh,CAMK1D,9%
same,%Inh,CAMK1G,0%
same,%Inh,CAMK1,0%
same,%Inh,CAMK2A,0%
same,%Inh,CAMK2B,0%
same,%Inh,CAMK2D,0%
same,%Inh,CAMK2G,10%
same,%Inh,CAMK4,0%
Fc1ccc(-c2ncn(CCCN3CCOCC3)c2-c2ccccn2)cc1 [SB-211742],%Inh,BLK,9%
same,%Inh,BMPR1A,7%
same,%Inh,BMPR1B,0%
same,%Inh,BMPR2,0%
same,%Inh,BMX,0%
same,%Inh,BRAF,0%
same,%Inh,BRK,2%
same,%Inh,BRSK1,6%
same,%Inh,BRSK2,14%
same,%Inh,BTK,15%
same,%Inh,BUB1,0%
same,%Inh,CAMK1B,0%
same,%Inh,CAMK1D,0%
same,%Inh,CAMK1G,0%
same,%Inh,CAMK1,0%
same,%Inh,CAMK2A,6%
same,%Inh,CAMK2B,10%
same,%Inh,CAMK2D,0%
same,%Inh,CAMK2G,11%
same,%Inh,CAMK4,20%
